Reference: PubChem BioAssay
For part of these data: Entries with a potency or affinity are not part of this list. Active and inactive are the calls of the source.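 The calls were made as follows, unless noted: active = earlier screen potentiator hit that boosts the TRPC4 ion channel at some dose, with a dose response; inactive = no potentiation, no dose response, or not a prior hit.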

Legend:
[1] = system: TRPC4 beta (transient receptor potential cation channel C4), mouse; test: TRPC4 cation channel opening, retest – cell-based, Fluo4 calcium, HEK293 TRPC4beta/mu-opioid, duplicates, 10 µM, confirmation (AID 2426;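 active = fluorescence ratio normalized to control raised more than 50% in primary screen plus both repeat runs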); conditions: Fluo4 calcium fluorescence, at 10 µM; active compounds read high
[2] = system: transient receptor potential cation channel C4 beta (TRPC4), mouse; test: TRPC4 cation channel opening, second retest – cell-based, second round, Fluo4, HEK293 TRPC4beta/mu-opioid, 1 µM, confirmation (AID 2461;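 active = primary screen active and over 50% activation in each of two duplicate runs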); conditions: Fluo4 calcium fluorescence, at 1 µM; active compounds read high
[3] = system: TRPC4 (transient receptor potential cation channel C4 beta), mouse; test: potentiation of DAMGO EC20 TRPC4 response – cell-based, second round, Fluo-4, HEK293 TRPC4beta/mu-opioid, 1 µM, confirmation (AID 2554;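 active = primary screen hit whose fluorescence ratio, in both repeats, exceeds the weak agonist control mean by 3 SD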); conditions: DAMGO EC20, Fluo-4 calcium flux, at 1 µM; active compounds read high
[4] = system: TRPC4 beta (transient receptor potential cation channel C4), mouse; test: potentiation of DAMGO EC20 TRPC4 response – cell-based, Fluo-4, HEK293 TRPC4beta/mu-opioid, confirmation (AID 2555;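 active = primary screen hit whose calcium fluorescence ratio, in both repeats, exceeds the weak agonist control mean by 3 SD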); conditions: DAMGO EC20, Fluo-4 calcium flux, at 10 µM; active compounds read high
[5] = target: Short transient receptor potential channel 4 (Mus musculus) (UniProt Q9QUQ5); test: blockers of DAMGO-evoked TRPC4 calcium flux – cell-based, Fluo4, HEK293 TRPC4beta/mu-opioid, confirmation (AID 2636;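 active = calcium signal cut by more than 3 SD below the full-agonist control yet still positive, in both repeats and the earlier primary screen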); conditions: at 10 µM; active compounds read high
Short transient receptor potential channel 4 (Mus musculus), sequence (Q9QUQ5 whole entry, looked up): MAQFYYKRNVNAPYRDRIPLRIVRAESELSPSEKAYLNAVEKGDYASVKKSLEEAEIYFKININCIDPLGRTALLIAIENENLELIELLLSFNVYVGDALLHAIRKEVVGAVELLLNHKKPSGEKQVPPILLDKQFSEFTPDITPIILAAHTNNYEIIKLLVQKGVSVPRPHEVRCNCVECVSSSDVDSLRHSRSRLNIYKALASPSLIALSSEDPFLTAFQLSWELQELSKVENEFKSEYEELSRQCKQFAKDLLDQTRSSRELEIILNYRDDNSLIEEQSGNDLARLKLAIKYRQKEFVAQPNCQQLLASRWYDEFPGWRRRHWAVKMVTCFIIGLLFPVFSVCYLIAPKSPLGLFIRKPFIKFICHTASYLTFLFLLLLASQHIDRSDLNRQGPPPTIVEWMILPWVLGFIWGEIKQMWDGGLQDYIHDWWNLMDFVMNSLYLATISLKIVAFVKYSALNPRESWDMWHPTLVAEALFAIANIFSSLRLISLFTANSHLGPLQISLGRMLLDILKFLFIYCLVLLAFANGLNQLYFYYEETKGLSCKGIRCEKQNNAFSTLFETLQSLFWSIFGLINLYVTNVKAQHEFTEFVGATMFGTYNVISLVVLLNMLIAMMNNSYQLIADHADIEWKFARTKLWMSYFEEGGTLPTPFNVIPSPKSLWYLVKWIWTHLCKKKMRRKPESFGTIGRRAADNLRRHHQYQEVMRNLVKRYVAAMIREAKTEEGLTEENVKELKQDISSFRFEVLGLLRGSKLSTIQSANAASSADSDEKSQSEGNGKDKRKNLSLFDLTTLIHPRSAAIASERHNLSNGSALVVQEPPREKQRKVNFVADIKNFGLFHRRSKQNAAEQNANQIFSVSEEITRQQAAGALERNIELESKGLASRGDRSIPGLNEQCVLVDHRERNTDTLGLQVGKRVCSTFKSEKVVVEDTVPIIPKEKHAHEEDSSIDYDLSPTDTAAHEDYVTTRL

[6] = target: Short transient receptor potential channel 4 (Mus musculus) (UniProt Q9QUQ5); test: blockers of DAMGO-evoked TRPC4 calcium flux – cell-based, second round, Fluo4, HEK293 TRPC4beta/mu-opioid, 1 µM, confirmation (AID 2637;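 active = calcium signal ratio cut to more than 3 SD under the fully stimulated control mean yet still positive, in both repeats and the primary screen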); conditions: at 1 µM; active compounds read high
[7] = target: Short transient receptor potential channel 4 (Mus musculus) (UniProt Q9QUQ5); test: calcium entry via TRPC4 opening agents – cell-based, HEK293 TRPC4/mu-opioid, Fluo-4 calcium, dose response (AID 434937;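 active = primary screen activator hit with a dose response curve and TRPC4 channel activation at any tested dose; inactive = no activation, no dose response, or not a primary hit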)
[8] = target: Short transient receptor potential channel 4 (Mus musculus) (UniProt Q9QUQ5); test: potentiation of DAMGO-evoked TRPC4 calcium signal – cell-based, HEK293 TRPC4/mu-opioid, Fluo-4 calcium, EC20 DAMGO, dose response (AID 434941);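 also: calcium entry triggered by an EC20 dose of DAMGO at the co-expressed mu-opioid receptor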
[9] = target: Short transient receptor potential channel 4 (Mus musculus) (UniProt Q9QUQ5); test: block of DAMGO-driven TRPC4 calcium entry – cell-based, HEK293 TRPC4/mu-opioid, Fluo-4 calcium, dose response (AID 434942;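 active = primary screen inhibitor hit that blocks the TRPC4 channel at some tested dose, yielding a dose curve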)
[10] = target: Short transient receptor potential channel 6 (Mus musculus) (UniProt Q61143); test: TRPC6 blockade by TRPC4 inhibitor hits – cell-based, HEK293, membrane potential dye, duplicate, selectivity assay for TRPC4 inhibitor project, confirmation (AID 434948;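 active = active in primary screen and both duplicates, each dropping signal beyond three positive-control SD with fluorescence still positive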); conditions: HEK293 TRPC6, membrane potential dye fluorescence, at 10 µM, stimulated with maximal-effect acetylcholine; active compounds read high
Short transient receptor potential channel 6 (Mus musculus), sequence (Q61143 whole entry, looked up): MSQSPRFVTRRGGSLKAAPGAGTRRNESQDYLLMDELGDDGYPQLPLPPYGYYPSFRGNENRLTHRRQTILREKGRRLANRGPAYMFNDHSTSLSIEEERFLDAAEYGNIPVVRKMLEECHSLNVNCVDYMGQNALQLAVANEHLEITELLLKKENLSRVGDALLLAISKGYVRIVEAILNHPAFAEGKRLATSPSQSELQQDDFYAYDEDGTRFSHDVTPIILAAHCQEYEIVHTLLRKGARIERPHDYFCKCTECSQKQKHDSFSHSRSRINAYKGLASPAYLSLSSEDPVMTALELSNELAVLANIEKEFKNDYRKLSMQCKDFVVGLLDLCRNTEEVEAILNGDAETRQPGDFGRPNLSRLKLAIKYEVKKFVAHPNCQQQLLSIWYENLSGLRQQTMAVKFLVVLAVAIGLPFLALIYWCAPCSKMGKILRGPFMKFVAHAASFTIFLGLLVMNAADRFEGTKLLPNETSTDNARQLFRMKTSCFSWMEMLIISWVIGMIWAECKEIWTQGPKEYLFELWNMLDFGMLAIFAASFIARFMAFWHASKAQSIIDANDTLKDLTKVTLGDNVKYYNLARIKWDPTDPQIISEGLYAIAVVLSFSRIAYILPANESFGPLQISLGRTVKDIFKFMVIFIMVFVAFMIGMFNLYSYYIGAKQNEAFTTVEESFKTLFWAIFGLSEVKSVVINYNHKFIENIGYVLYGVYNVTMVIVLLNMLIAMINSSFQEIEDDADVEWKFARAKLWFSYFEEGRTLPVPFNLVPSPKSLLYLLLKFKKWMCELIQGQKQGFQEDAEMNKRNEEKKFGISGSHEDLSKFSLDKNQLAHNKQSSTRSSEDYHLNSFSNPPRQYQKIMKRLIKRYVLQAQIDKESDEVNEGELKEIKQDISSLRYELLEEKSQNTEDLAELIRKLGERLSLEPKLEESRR

[11] = target: Short transient receptor potential channel 6 (Mus musculus) (UniProt Q61143); test: TRPC6 opening by TRPC4 activator hits – cell-based, HEK293, membrane potential dye, duplicate, selectivity assay for TRPC4 activator project, confirmation (AID 434950;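 active = membrane potential signal rise above negative control mean plus 3 SD in both duplicates, also active in the earlier TRPC4 screen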); conditions: HEK293 TRPC6, membrane potential fluorescence, at 10 µM; activation: active compounds read high; outcome: activation
[12] = target: Short transient receptor potential channel 6 (Mus musculus) (UniProt Q61143); test: positive modulators of mouse TRPC6 channel – HEK293 cells, membrane potential dye, duplicate, selectivity assay for TRPC4 potentiator project, confirmation (AID 434952;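 active = compound raising the membrane signal above positive-control mean plus 3 SD in both repeats, and a primary screen hit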); conditions: HEK293 TRPC6, membrane potential dye fluorescence, at 10 µM, maximal acetylcholine added after compound; active compounds read high
[13] = target: Short transient receptor potential channel 4 (Mus musculus) (UniProt Q9QUQ5); test: calcium flux activators in TRPC4/5HT1a cells, counter-screen for TRPC4 activator project, cell-based, second counter screen, HEK293 TRPC4/5HT1a, Fluo-4 (AID 434977;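 active = calcium signal rise above buffer-control mean plus 5 SD in both duplicates, and also a hit in the primary screen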); conditions: Fluo-4 calcium flux, at 10 µM; active compounds read high
[14] = serotonin-gated TRPC4 signal block – cell-based, second counter screen, HEK293 TRPC4/5HT1a, Fluo-4, counter-screen for TRPC4 inhibitor project, confirmation (AID 434978;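 active = primary screen active whose calcium signal fell more than 3 SD beyond the full-serotonin control mean in both duplicate plates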;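 as to outcome: serotonin given first at submaximal then at maximal dose after compound preincubation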); conditions: Fluo-4 calcium flux, at 10 µM, serotonin added to trigger calcium flux; active compounds read high
[15] = system: TRPC4 (mouse), co-expressed with 5HT1a in HEK293; test: enhancement of serotonin-evoked TRPC4 response – cell-based, second counter screen, HEK293 TRPC4/5HT1a, Fluo-4, counter-screen for TRPC4 potentiator project, confirmation (AID 434979;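 active = signal rise over 3 SD above mean of control wells given weak agonist, in both repeats and first screen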); conditions: Fluo-4 calcium flux, at 10 µM, serotonin added at its EC20 dose; active compounds read high
[16] = nonspecific calcium rise without TRPC4 – cell-based, HEK293 mu-opioid receptor line, counter-screen for TRPC4 activator project, confirmation (AID 449723;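 active = hit in primary screen, with calcium signal over 5 SD above buffer well mean in both duplicates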;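 also: counter screen cells carry the mu-opioid receptor alone and lack TRPC4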); conditions: HEK293 mu-opioid cells, Fluo-4 calcium fluorescence, at 10 µM; active compounds read high
[17] = nonspecific potentiation of DAMGO calcium response – cell-based, HEK293 mu-opioid receptor line, counter-screen for TRPC4 allosteric potentiator project, confirmation (AID 449724;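 active = calcium signal rise more than 3 SD above the low-dose agonist control mean, in both duplicate plates and the primary screen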); conditions: HEK293 mu-opioid receptor cells, Fluo-4 calcium flux, at 10 µM, compound added before EC20 DAMGO stimulus; active compounds read high

CC(=O)c1nn(-c2cccc(Br)c2)cc1C(=O)c1cccc2ccccc12
inactive: outcome [1] | outcome [2] | outcome [3] | outcome [4] | outcome [5] | outcome [6] | outcome [7] | outcome [8] | outcome [9] | outcome [10] | outcome [11] | outcome [12] | outcome [13] | outcome [14] | outcome [15] | outcome [16] | outcome [17]

NC(=O)c1nsc(C(=O)N(Cc2ccco2)C(C(=O)NCc2ccccc2)c2ccc(O)cc2)c1N (stereo not given)
active: inhibition [5] 72% | inhibition [14] 40%
inactive: outcome [1] | outcome [2] | outcome [3] | outcome [4] | outcome [6] | outcome [7] | outcome [8] | outcome [9] | outcome [10] | outcome [11] | outcome [12] | outcome [13] | outcome [15] | outcome [16] | outcome [17]

CC(=O)Nc1cccc(C(=O)OC(C(=O)c2ccc(C)cc2)c2ccccc2)c1 (stereo not given)
inactive: outcome [1] | outcome [2] | outcome [3] | outcome [4] | outcome [5] | outcome [6] | outcome [7] | outcome [8] | outcome [9] | outcome [10] | outcome [11] | outcome [12] | outcome [13] | outcome [14] | outcome [16] | outcome [17]
active: potentiation [15] 22.7%

Cc1cc(OCC(=O)NNC(=S)NC(=O)c2ccc(Br)o2)ccc1Cl
inactive: outcome [1] | outcome [2] | outcome [3] | outcome [5] | outcome [6] | outcome [7] | outcome [8] | outcome [9] | outcome [10] | outcome [11] | outcome [12] | outcome [13] | outcome [14] | outcome [15] | outcome [16] | outcome [17]
active: potentiation [4] 10%

COC(=O)c1ccccc1N=Nc1c(C)[nH][nH]c1=O
active: potentiation [4] 73% | potentiation [15] 14.7%
inactive: outcome [1] | outcome [2] | outcome [3] | outcome [5] | outcome [6] | outcome [7] | outcome [8] | outcome [9] | outcome [10] | outcome [11] | outcome [12] | outcome [13] | outcome [14] | outcome [16] | outcome [17]

N=c1c2c3c(sc2ncn1Cc1ccccc1)CCCC3
inactive: outcome [1] | outcome [2] | outcome [3] | outcome [4] | outcome [5] | outcome [6] | outcome [7] | outcome [8] | outcome [9] | outcome [10] | outcome [11] | outcome [12] | outcome [13] | outcome [14] | outcome [15] | outcome [16] | outcome [17]

N#Cc1ccc(-c2ccccc2)nc1SCCN1CCOCC1
inactive: outcome [1] | outcome [2] | outcome [3] | outcome [4] | outcome [5] | outcome [6] | outcome [7] | outcome [8] | outcome [9] | outcome [10] | outcome [11] | outcome [12] | outcome [13] | outcome [14] | outcome [16] | outcome [17]
active: potentiation [15] 17.3%

COCCn1c(SCC(=O)Nc2ccc(S(=O)(=O)N3CCOCC3)cc2)nc2ccccc21
inactive: outcome [1] | outcome [2] | outcome [3] | outcome [5] | outcome [6] | outcome [7] | outcome [8] | outcome [9] | outcome [10] | outcome [11] | outcome [12] | outcome [13] | outcome [14] | outcome [16] | outcome [17]
active: potentiation [4] 12% | potentiation [15] 26.5%

Cc1ccc(NS(=O)(=O)c2cc(C(=O)N3CCc4ccccc4C3)ccc2Cl)cc1
active: potentiation [15] 9.01%
inactive: outcome [1] | outcome [2] | outcome [3] | outcome [4] | outcome [5] | outcome [6] | outcome [7] | outcome [8] | outcome [9] | outcome [10] | outcome [11] | outcome [12] | outcome [13] | outcome [14] | outcome [16] | outcome [17]

NS(=O)(=O)c1ccc(CCNCc2cc(Br)ccc2OCc2ccccc2)cc1
inactive: outcome [1] | outcome [2] | outcome [3] | outcome [4] | outcome [5] | outcome [6] | outcome [7] | outcome [8] | outcome [9] | outcome [10] | outcome [11] | outcome [12] | outcome [13] | outcome [14] | outcome [15] | outcome [16] | outcome [17]

COc1ccccc1CNCc1cc(Br)ccc1OC
inactive: outcome [1] | outcome [2] | outcome [3] | outcome [4] | outcome [5] | outcome [6] | outcome [7] | outcome [8] | outcome [9] | outcome [10] | outcome [11] | outcome [12] | outcome [13] | outcome [14] | outcome [15] | outcome [16] | outcome [17]

CCN1CCCC(OC(=O)c2cc(-c3ccccc3Cl)nc3ccccc23)C1 (stereo not given)
inactive: outcome [1] | outcome [2] | outcome [3] | outcome [4] | outcome [5] | outcome [6] | outcome [7] | outcome [8] | outcome [9] | outcome [10] | outcome [11] | outcome [12] | outcome [13] | outcome [14] | outcome [16] | outcome [17]
active: potentiation [15] 9.46%

CSc1ccc(/C=N\NC(=O)CC(=O)NC(C)C)cc1
inactive: outcome [1] | outcome [2] | outcome [3] | outcome [4] | outcome [5] | outcome [6] | outcome [7] | outcome [8] | outcome [9] | outcome [10] | outcome [11] | outcome [12] | outcome [13] | outcome [14] | outcome [15] | outcome [16] | outcome [17]

C=CCn1c(SCC(=O)c2ccc(NS(=O)(=O)c3ccccc3)cc2)nnc1-c1cccs1
inactive: outcome [1] | outcome [2] | outcome [3] | outcome [4] | outcome [5] | outcome [6] | outcome [7] | outcome [8] | outcome [9] | outcome [10] | outcome [11] | outcome [12] | outcome [13] | outcome [14] | outcome [16] | outcome [17]
active: potentiation [15] 14%

CC1CCc2c(C(=O)N3CCN(S(=O)(=O)c4cccs4)CC3)csc2C1 (stereo not given)
active: potentiation [4] 22%
inactive: outcome [1] | outcome [2] | outcome [3] | outcome [5] | outcome [6] | outcome [7] | outcome [8] | outcome [9] | outcome [10] | outcome [11] | outcome [12] | outcome [13] | outcome [14] | outcome [15] | outcome [16] | outcome [17]
